PubChem BioAssay AID1986 (Sanford-Burnham Center for Chemical Genomics, 2009)
Several values for one entry are separate records, joined by “and”; a condition that tells them apart may be missing. Equal entries are not always repeated. The campaign covered roughly 290,000 compounds. About 890 (0.31%) were called active. Rule as the data show it: active = inhibition mostly above about 52% (no sharp cut-off); inactive = mostly below about 76%. The full list was thinned out, with actives kept by preference.

Test: inhibitors of HIV fusion peptide binding, primary screen, biochemical, uHTS, fluorescence dequenching (AID 1986)
Conditions: cell-free peptide binding, 30 min, stronger effect = higher value
[1] = measured here: repeat confirmation average inhibition, at 18.6 µM

SMILES	inhibition (at 20 µM)	inhibition [1]
Cc1ccccc1N1C(=O)/C(=C/c2ccco2)C(=O)NC1=S	76.1% (active)	
N#Cc1c(/N=C/c2ccc(O)cc2O)sc2c1C1CCN2CC1	3% (inactive)	
CC1=C(C(=O)O)N2C(=O)C(NC(=O)Cc3ccccc3)C2SC1 (stereo not drawn)	3.3% (inactive)	
O=C(O)c1ccc(N=Cc2c(O)[nH]c(=O)[nH]c2=O)cc1	15.8% (inactive)	
COC(=O)Cn1cc(C=C2C(=O)NC(=O)NC2=O)c2ccccc21	10% (inactive)	
O=C(Cn1cc(C=C2C(=O)NC(=O)NC2=O)c2ccccc21)NCC1CCCO1 (stereo not drawn)	61.4% (active)	112%
Cc1cc(NC(=O)C(Cl)(Cl)Cl)no1	1% (inactive)	
CC1Oc2cc3c(-c4c(O)cc(O)c5c(O)c6c(cc45)OC(C)C(C)C6=O)c(O)cc(O)c3c(O)c2C(=O)C1C (stereo not drawn)	54.2% (active)	
CC(=O)c1c(C)n(Cc2ccccc2Cl)c2ccc(O)cc12	-2.4% (inactive)	
CN1C(=O)C(=Cc2cn(CC(=O)N3CCCC3)c3ccccc23)C(=O)N(C)C1=O	9.1% (inactive)	
O=C1Nc2ccc(Br)cc2C(c2ccc(Cl)cc2)=NC1O (stereo not drawn)	-1.3% (inactive)	
Cc1ccccc1N1C(=O)NC(=O)/C(=C\c2cc(Br)c(N3CCOCC3)o2)C1=O	147% (inactive)	
COCCNC(=O)Cn1cc(/C=C2\C(=O)NC(=O)N(c3ccccc3F)C2=O)c2ccccc21	159% (inactive)	
CCOC(=O)C1(c2ccccc2)CCN(CCC(=O)Nc2ccccc2OC)CC1	1.8% (inactive)	
O=P(/C(=N/O)N1CCOCC1)(N1CCOCC1)N1CCOCC1	2.4% (inactive)	
CCN(CC)c1ccc(/C=C2\C(=O)NC(=S)N(C)C2=O)o1	149% (inactive)	
CCCCCC(=O)N[C@@H](c1ccccc1)[C@@H](O)C(=O)O[C@H]1C[C@@]2(O)[C@@H](OC(=O)c3ccccc3)C3[C@](C)(C(=O)[C@H](O)C(=C1C)C2(C)C)[C@@H](OC1OCC(O)C(O)C1O)C[C@H]1OC[C@@]31OC(C)=O (stereo partly drawn)	0% (inactive)	
O=c1[nH]c(=O)n(CC2CCCO2)c(O)c1/C=C1\C=Nc2ccccc21 (stereo not drawn)	5.1% (inactive) and 14.6% (inactive)	
CCOP(=O)(OCC)C(NC(=O)C(C)C)C(Cl)(Cl)Cl (stereo not drawn)	0.1% (inactive)	
FC(F)(F)c1ccccc1NC1=NCCCS1	-1% (inactive)	
O=C1NC(=O)N(c2ccccc2F)C(=O)/C1=C/c1ccc(Sc2nc3ccccc3[nH]2)o1	39% (inactive)	
CCOC(=O)c1cc(CC)sc1/N=C/C1C(=O)NC(=S)NC1=O	30.8% (inactive)	
CC(C)Cc1nnc(NC(=O)CCC(=O)N2CCC3(CC2)OCCO3)s1	-0.2% (inactive)	
Cc1ccccc1N1C(=O)NC(=O)/C(=C/c2ccc(N3CCOCC3)o2)C1=O	124% (active)	80.2%

SMILES	inhibition (at 20 µM)	inhibition [1]
CC1CC2(O)c3no[n+]([O-])c3CCC2N1O (stereo not drawn)	1.4% (inactive)	
O=C(NCc1ccccn1)c1ccccc1Cl	-1.3% (inactive)	
COc1ccc(-c2nc3ccc(C(=O)N4CCC5(CC4)OCCO5)cc3nc2-c2ccc(OC)cc2)cc1	-1.1% (inactive)	
CCN(CC)C(=O)Cn1cc(C=C2C(=O)N(C)C(=O)N(C)C2=O)c2ccccc21	9.3% (inactive)	
Cc1cc(/C=C2\C(=O)NC(=O)N(c3ccccc3)C2=O)c(C)n1-c1ccc(C(=O)O)c(Cl)c1	9.8% (inactive)	
O=C1NC(=O)C(=Cc2ccc(N3CCOCC3)o2)C(=O)N1	127% (inactive)	
COCCNC(=O)Cn1cc(/C=C2\C(=O)NC(=O)N(c3cccc(C)c3C)C2=O)c2ccccc21	90.2% (active)	50.7%
CCOC(=O)Cn1cc(C=C2C(=O)N(C)C(=O)N(C)C2=O)c2ccccc21	58.4% (active)	149%
Cc1nc2ccc(Cl)cc2c(=O)n1-c1ccc([N+](=O)[O-])cc1	-1.1% (inactive)	
CCC(=O)c1cn(Cc2ccccc2)c2ccccc12	-1.1% (inactive)	
CCOc1ccc(N2C(=O)NC(=O)/C(=C\c3ccc(N4CCCCC4)o3)C2=O)cc1	152% (inactive)	
O=C1NC(=O)N(c2cccc(Cl)c2)C(=O)/C1=C\c1ccc(Sc2nc3ccccc3[nH]2)o1	78.9% (active)	
CN1C(=O)/C(=C\c2ccc(N3CCCCC3)o2)C(=O)NC1=S	151% (inactive)	
CCCCn1c(O)c(/C=C2\C=Nc3ccccc32)c(=O)[nH]c1=O	78.2% (active)	
CC(C)n1c(=O)c(C=Nc2ccc(F)cc2)c(O)n(Cc2ccco2)c1=O	0.1% (inactive)	
CCN(CC)c1ccc(/C=N/c2sc3c(c2C#N)C2CCN3CC2)c(O)c1	120% (active)	193%
CC/C(=N\NC(=O)c1ccccc1O)c1c(O)n(C2CCCCC2)c(=O)[nH]c1=O	51.3% (inactive)	46.2%
C=CCn1c(O)c(/C=C2\C=Nc3ccccc32)c(=O)[nH]c1=O	12.9% (inactive)	
CCn1nc(-c2cccs2)nc2c(=O)n(C)c(=O)nc1-2	1.6% (inactive)	
CC(=O)c1ccccc1NC(=O)C1C2CCC(O2)C1C(=O)O (stereo not drawn)	0% (inactive)	
O=C1NC(=O)[C@]2(Cc3ccccc3N3CCN(c4ccccc4)CC32)C(=O)N1Cc1ccccc1 (stereo partly drawn)	1.5% (inactive)	
COc1ccc(CCNCc2cccn2C)cc1	-1.8% (inactive)	
CCOC(=O)c1c(C)c(P(=S)(N2CCOCC2)N2CCOCC2)n(C)c1C	-1.8% (inactive)	
CN1CCN(c2ccccc2N)CC1	1.6% (inactive)	

SMILES	inhibition (at 20 µM)	inhibition [1]
O=C1NC(=O)N(c2ccc3c(c2)OCO3)C(=O)/C1=C/c1ccc(N2CCCCC2)o1	0.8% (inactive)	
COC(=O)Cn1cc(C=C2C(=O)N(C)C(=O)N(C)C2=O)c2ccccc21	118% (active)	98.7%
O=C1NC(=S)N(c2ccccc2)C(=O)/C1=C/c1ccco1	29.6% (inactive)	
O=C1NC(=O)N(c2ccc(Cl)cc2)C(=O)/C1=C\c1ccc(Sc2nc3ccccc3[nH]2)o1	60.1% (inactive)	26%
CCOP(=O)(OCC)/C(C#N)=C/c1ccoc1	13.5% (inactive)	
CCn1nc(/C=C/c2ccccc2)nc2c(=O)n(C)c(=O)nc1-2	1.1% (inactive)	
O=C1N(c2cccc(Cl)c2)C(c2cccnc2)N2CCCN12 (stereo not drawn)	-0.5% (inactive)	
CC(=O)c1ccc2c(c1)C1C(Cl)C(Sc3ccccc3[N+](=O)[O-])CC1C(C(=O)O)N2 (stereo not drawn)	54.5% (inactive)	1.3%
CCOc1cccc(N2C(=O)/C(=C/c3ccco3)C(=O)NC2=S)c1	15.4% (inactive)	
O=C(COc1ccccc1)c1cn(Cc2ccccc2)c2ccccc12	80.8% (active)	
COC(=O)N(C)c1ccc(C(O)(C(=O)OC)C(F)(F)F)cc1 (stereo not drawn)	0% (inactive)	
Cc1cc(/C=C2\C(=O)NC(=O)N(Cc3ccccc3)C2=O)c(C)n1-c1ccc(Cl)c(C(=O)O)c1	52.5% (active)	
CCOC(=O)C1CCN(C(C)C(=O)c2c(C)[nH]c3cc(C)ccc23)CC1 (stereo not drawn)	8.4% (inactive)	
CCc1cc(=O)oc2c(C)c(OCC(=O)N3C[C@H]4C[C@@H](C3)c3cccc(=O)n3C4)ccc12	1.3% (inactive)	
Cc1ccc(-n2c(O)c(C=NC3CCCC3)c(=O)[nH]c2=O)c(C)c1	2.6% (inactive)	
Fc1ccc(Cn2nnnc2C(c2ccc(F)cc2)N2CC=C(c3ccc(F)cc3)CC2)cc1 (stereo not drawn)	-1.1% (inactive)	
O=c1[nH]c(=O)n(Cc2ccccc2)c(O)c1/C=C1\C=Nc2ccccc21	102% (active)	66.2%
CN1CCC(C)(O)C2CCCCC21 (stereo not drawn)	-1.3% (inactive)	
CCOc1ccc(-n2c(O)c(/C=C3\C=Nc4ccccc43)c(=O)[nH]c2=O)cc1	166% (inactive)	
Cc1ccc2c(c1Cl)NC(C(=O)O)C1CC(Sc3ccccc3[N+](=O)[O-])C(Cl)C21 (stereo not drawn)	63% (inactive)	28%
CCN1C(=O)NC(=O)/C(=C\c2cn(CC(=O)N3CCCCC3)c3ccccc23)C1=O	92.7% (active)	
CCOC(=O)C1C(=O)N(C)C2(C)CC1c1ccccc1O2 (stereo not drawn)	1.4% (inactive)	
CC(C)n1c(=O)c(C=Nc2ccc(Cl)cc2)c(O)n(Cc2ccco2)c1=O	52.7% (inactive)	4.1%
COc1ccc(C(=O)CC2(CC(=O)c3ccc(OC)cc3)C(=O)N(C)C(=O)N(C)C2=O)cc1	3.7% (inactive)	

SMILES	inhibition (at 20 µM)	inhibition [1]
CCC1CCCCN1P(=O)(c1ccc(C)o1)C(C)(C)C (stereo not drawn)	5.9% (inactive)	
CCn1cc(C=C2C(=O)N(C)C(=O)N(C)C2=O)c2ccccc21	6.6% (inactive)	
O=c1[nH]c(=O)n(-c2ccccc2F)c(O)c1/C=C1\C=Nc2ccccc21	20.7% (inactive)	
O=C1NC(=O)N(c2ccc3c(c2)OCO3)C(=O)/C1=C\c1ccc(N2CCCCC2)o1	112% (active)	70.4%
CCN(CC)c1ccc(C=C2C(=O)N(C)C(=S)N(C)C2=O)o1	91% (active)	50.9%
O=C(O)c1cccc2c1NC(C(=O)O)C1CC(Sc3ccccc3[N+](=O)[O-])C(Cl)C21 (stereo not drawn)	63.2% (active)	
O=C(C1c2ccccc2C(=O)N2CCc3ccccc3C12)N1CCC2(CC1)OCCO2 (stereo not drawn)	-2.3% (inactive)	
CN1C(=O)/C(=C\c2ccc(N3CCCCCC3)cc2)C(=O)NC1=S	1.7% (inactive)	
CCOC(=O)C1CCN(Cc2ccc(Cl)nc2)CC1	-0.9% (inactive)	
CCn1nc(-c2ccccc2)nc2c(=O)n(C)c(=O)nc1-2	80.2% (active)	60.9%
O=C1NC(=O)N(c2ccc3c(c2)OCO3)C(=O)/C1=C/c1cccs1	12.1% (inactive)	
CC(C)n1c(=O)c(C=Nc2ccc(Br)cc2)c(O)n(Cc2ccco2)c1=O	66.2% (active)	
CC(C)(C)C(=O)c1cn(Cc2ccccc2)c2ccccc12	-0.8% (inactive)	
Cc1cc(/C=C2\C(=O)NC(=O)N(Cc3ccccc3Cl)C2=O)c(C)n1-c1ccc(C(=O)O)cc1	67.8% (inactive)	40.6%
CN1C(=O)/C(=C/c2ccc(N3CCCCCC3)o2)C(=O)NC1=S	103% (active)	52.7%
O=C1NC(=O)N(c2ccc3c(c2)OCO3)C(=O)/C1=C\c1ccc(-c2ccccc2C(=O)O)o1	22.4% (inactive)	
CN1C(=O)C(=Cc2ccc(Sc3ccccc3)o2)C(=O)N(C)C1=O	15.9% (inactive)	
COCCNC(=O)Cn1cc(C=C2C(=O)NC(=O)NC2=O)c2ccccc21	43.1% (inactive)	
O=C1NC(=O)N(c2ccc3c(c2)OCO3)C(=O)/C1=C/c1ccc(N2CCCC2)o1	111% (active)	89.9%
NC(=O)c1cn(C2CCCCC2)c2ccccc2c1=O	-1.7% (inactive)	
O=C(O)Cn1cc(C=C2C(=O)NC(=O)NC2=O)c2ccccc21	4.8% (inactive)	
CC(Cc1ccccc1)[n+]1cc(/N=C(\[O-])Nc2ccccc2)on1 (stereo not drawn)	-1.8% (inactive)	
COCCCNC(=O)Cn1cc(/C=C2\C(=O)NC(=O)N(c3ccccc3F)C2=O)c2ccccc21	159% (inactive)	
